Records with an inconclusive call do not appear. The source made the active and inactive calls. The calls were made as follows: active = hit-call score of the fitted dose curve at least 0.9, where 1 is the maximum; inconclusive = response in the unintended direction; inactive = score below 0.9.
Legend:
[1] = TOX21_p53_BLA_p2_viability: Viability Assessment in the Tox21 HCT-116 p53 Agonism Beta-lactamase Assay, Phase 2 (AID 2283591);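 also: compound exposure lasted 16 h at 37 °C; actives lower the ATP signal meaning cytotoxicity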
Summary of the method: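 HCT-116 p53-bla cells (4000/well) rested 5 h at 37C, then received compounds in DMSO (217-fold dilution) for 16 h at 37C, 5% CO2. After the CCF4 read, CellTiter-Glo was added; ATP luminescence was read after 30 min at room temperature.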

[2] = molecular target: Cellular tumor antigen p53 (Homo sapiens) (UniProt P04637); assay: TOX21_p53_BLA_p2_ratio: Tox21 HCT-116 p53 Agonism Beta-lactamase Assay, Ratio, Phase 2 (AID 2283592)
Summary of the method: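 HCT116 cells carrying a p53-responsive beta-lactamase reporter were plated, incubated 5 h at 37C, then dosed with compounds in DMSO (217-fold dilution) for 16 h. CCF4-AM substrate was added for 2 h at room temperature; the 460/530 nm emission ratio gave gain-of-signal activity relative to DMSO.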

[3] = TOX21_p53_BLA_p4_viability: Viability Assessment in the Tox21 HCT-116 p53 Agonism Beta-lactamase Assay, Phase 4 (AID 2283597);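 also: hits lower the luminescence signal meaning cytotoxicity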
Summary of the method: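 HCT116 p53-bla cells (4000/well) rested 5 h at 37C, then received compounds in DMSO (217-fold dilution) for 16 h at 37C, 5% CO2. CellTiter-Glo was added after the CCF4-AM read, and luminescence was read after 30 min at room temperature.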

[4] = molecular target: Cellular tumor antigen p53 (Homo sapiens) (UniProt P04637); assay: TOX21_p53_BLA_p5_ratio: Tox21 HCT-116 p53 Agonism Beta-lactamase Assay, Ratio, Phase 5 (AID 2283599)
Summary of the method: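 HCT-116 cells carrying a p53-inducible beta-lactamase reporter were seeded at 4000 cells/well and dosed after 5 h with compound in DMSO (217-fold dilution). After 16 h at 37C, CCF4-AM substrate was added for 2 h, and the 460/530 nm emission ratio was scored as gain-of-signal versus DMSO.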

[5] = TOX21_p53_BLA_p5_viability: Viability Assessment in the Tox21 HCT-116 p53 Agonism Beta-lactamase Assay, Phase 5 (AID 2283600)
Summary of the method: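 Cells were plated at 4000/well, rested 5 h at 37C, then given compounds in DMSO (217-fold dilution) for 16 h at 37C, 5% CO2. Following the CCF4-AM beta-lactamase read, CellTiter-Glo was added and luminescence was read after 30 min at room temperature.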

[6] = molecular target: Cellular tumor antigen p53 (Homo sapiens) (UniProt P04637); assay: TOX21_p53_BLA_p4_ratio: Tox21 HCT-116 p53 Agonism Beta-lactamase Assay, Ratio, Phase 4 (AID 2283601)
Summary of the method: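 HCT116 cells carrying an inducible beta-lactamase reporter were plated at 4000 cells/well, rested 5 h, then exposed to compounds in DMSO (217-fold dilution) for 16 h at 37C. CCF4-AM substrate was loaded 2 h at room temperature; 460/530 nm emission ratio scored gain-of-signal versus DMSO.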

[7] = molecular target: Cellular tumor antigen p53 (Homo sapiens) (UniProt P04637); assay: TOX21_p53_BLA_p3_ratio: Tox21 HCT-116 p53 Agonism Beta-lactamase Assay, Ratio, Phase 3 (AID 2283596)
Summary of the method: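 HCT116 p53-bla cells (4000/well) given compound in DMSO (217-fold dilution) after 5 h, incubated 16 h at 37C. CCF4-AM substrate 2 h at room temperature; 460/530 nm emission ratio, gain fitted against DMSO.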

Measured: AC50

Chain of Cellular tumor antigen p53 (Homo sapiens) (P04637 whole entry, looked up): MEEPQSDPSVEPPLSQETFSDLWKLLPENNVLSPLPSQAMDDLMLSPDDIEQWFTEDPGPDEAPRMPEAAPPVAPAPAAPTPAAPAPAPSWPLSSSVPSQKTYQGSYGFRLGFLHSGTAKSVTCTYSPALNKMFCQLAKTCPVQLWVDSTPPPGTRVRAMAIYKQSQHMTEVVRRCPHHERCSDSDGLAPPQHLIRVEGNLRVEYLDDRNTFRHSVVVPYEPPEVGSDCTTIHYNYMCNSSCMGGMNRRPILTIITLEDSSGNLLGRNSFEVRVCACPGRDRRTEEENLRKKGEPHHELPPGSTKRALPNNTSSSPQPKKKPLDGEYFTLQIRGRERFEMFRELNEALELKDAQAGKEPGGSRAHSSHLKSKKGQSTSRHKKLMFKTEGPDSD

O=C(O)CBr
not listed: [7]
inactive: all other assays above

Clc1ccc2c(c1)C(c1ccccc1)=NCc1nncn1-2
not listed: [3] | [4]
inactive: all other assays above

CCSC(=O)Cl
not listed: [7]
inactive: all other assays above

CCN1C[C@]2(COC)[C@H](O)C[C@H](OC)[C@@]34[C@@H]5C[C@@]6(O)[C@H](OC(=O)c7ccccc7)[C@@H]5[C@@](OC(C)=O)([C@@H]([C@H](OC)[C@H]23)[C@@H]14)[C@@H](O)[C@@H]6OC
not listed: [7]
inactive: all other assays above

C=CCc1cc(OC)c2c(c1)OCO2
not listed: [3] | [5]
inactive: all other assays above

NC1=NC(=O)C(c2ccccc2)O1 (stereo unspecified)
not listed: [3] | [4]
inactive: all other assays above

CCC1(c2ccccc2)C(=O)NC(=O)N(C)C1=O (stereo unspecified)
inactive: [1] | [2] | [7] | [5]

CCN(CC)Cc1nccn1-c1ccc([N+](=O)[O-])cc1C(=O)c1ccccc1Cl
not listed: [6] | [7]
inactive: all other assays above

O=[N+]([O-])c1cccc(O)c1
not listed: [6] | [7]
inactive: all other assays above

O=C(O)/C=C/C(=O)O
not listed: [3]
inactive: all other assays above

[2H]C([2H])([2H])[C@H](N)Cc1ccccc1
inactive: [1] | [2] | [7] | [5]

CCCCC/C=C\C/C=C\C/C=C\C/C=C\CCCC(=O)NCC(=O)O
not listed: [7]
inactive: all other assays above

CCCN1CCC[C@@H]2Cc3nc(N)ncc3C[C@H]21
inactive: [1] | [2] | [3] | [4]

CC(C)NCC(O)c1ccc(N)c(C#N)c1 (stereo unspecified)
not listed: [3]
inactive: all other assays above

CCOC(=O)N(C)C(=O)CSP(=S)(OCC)OCC
not listed: [7]
inactive: all other assays above

Clc1cc2c(cc1Cl)Oc1cc(Cl)c(Cl)cc1O2
inactive: [1] | [2] | [3] | [4]

C[C@H]1[C@@H]2Cc3ccc(O)cc3[C@@]1(C)CCN2C
not listed: [3]
inactive: all other assays above

O=S1(=O)OCCO1
not listed: [7]
inactive: all other assays above

CC1=C2[C@H]3OC(=O)[C@@H](C)[C@@H]3CC[C@@]2(C)C=CC1=O
not listed: [7]
inactive: all other assays above

COc1ccc(C=O)cc1O
not listed: [3] | [5]
inactive: all other assays above

CC(C)(C)NC[C@H](O)c1ccc(O)cc1Cl
inactive: [1] | [2] | [3]

CCCCCCC#N
not listed: [7]
inactive: all other assays above

CC(C)(C)NCC(O)c1cc(Cl)c(N)c(Cl)c1 (stereo unspecified)
inactive: [1] | [2] | [7] | [6]

OP(O)c1ccccc1
not listed: [3]
inactive: all other assays above

CC(C)(CCl)C(=O)Cl
not listed: [6] | [7]
inactive: all other assays above

C[C@]12C=CC(=O)C=C1CC[C@@H]1[C@@H]2CC[C@]2(C)OC(=O)CC[C@@H]12
not listed: [3]
inactive: all other assays above

COC(=O)[C@@H]1[C@H]2CC[C@@H](C[C@H]1OC(=O)c1ccccc1)N2C
inactive: [1] | [2] | [3] | [4]

COC(=O)C(Br)CBr (stereo unspecified)
inactive: [1] | [2] | [4] | [6]
active: [7] 48 µM

NP(N)(=O)NC(=O)c1ccc(F)cc1
not listed: [7]
inactive: all other assays above

CNC(=O)Oc1cc(C)c(N(C)C)c(C)c1
not listed: [3] | [5]
inactive: all other assays above

Cc1coc2c1CCC(C)C2 (stereo unspecified)
not listed: [6] | [7]
inactive: all other assays above

C=CCSSCC=C
active: [7] 57.5 µM
inactive: [1] | [2] | [5]

C=CCC1([C@@H](C)CCC)C(=O)NC(=O)NC1=O
not listed: [6] | [7]
inactive: all other assays above

ClCC1CO1 (stereo unspecified)
not listed: [7]
inactive: all other assays above

CCOP(=S)(OCC)Oc1cc(-c2ccccc2)on1
inactive: [1] | [2] | [3] | [4]

CNP(=O)(OC)Oc1ccc(C(C)(C)C)cc1Cl (stereo unspecified)
not listed: [3]
inactive: all other assays above

Reference: PubChem BioAssay (EPA / NIEHS)
